Some of the results follow. The source made the active and inactive calls.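 The calls were made as follows: active = inhibition above the mean of compounds lying within the control limits plus 3 SD (cut at about 16% in these data); inactive = the rest.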

The assay deals with Fibrinogen beta chain (Homo sapiens) (UniProt P02675). The assay is described as follows: Tn6 displacement from DD(E) complex – biochemical, fluorescence polarization, human fibrin, Tn6 probe, confirmation (AID 720631).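 Also: 0% = plate median of compound wells and 100% = inhibitor peptide control.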 The conditions noted are these: FP displacement of TRITC-Tn6 peptide from DD(E); at 8.3 µM; hits give high values; 0% = per-plate median of test wells.
Sequence of Fibrinogen beta chain (Homo sapiens) (P02675 whole entry, looked up): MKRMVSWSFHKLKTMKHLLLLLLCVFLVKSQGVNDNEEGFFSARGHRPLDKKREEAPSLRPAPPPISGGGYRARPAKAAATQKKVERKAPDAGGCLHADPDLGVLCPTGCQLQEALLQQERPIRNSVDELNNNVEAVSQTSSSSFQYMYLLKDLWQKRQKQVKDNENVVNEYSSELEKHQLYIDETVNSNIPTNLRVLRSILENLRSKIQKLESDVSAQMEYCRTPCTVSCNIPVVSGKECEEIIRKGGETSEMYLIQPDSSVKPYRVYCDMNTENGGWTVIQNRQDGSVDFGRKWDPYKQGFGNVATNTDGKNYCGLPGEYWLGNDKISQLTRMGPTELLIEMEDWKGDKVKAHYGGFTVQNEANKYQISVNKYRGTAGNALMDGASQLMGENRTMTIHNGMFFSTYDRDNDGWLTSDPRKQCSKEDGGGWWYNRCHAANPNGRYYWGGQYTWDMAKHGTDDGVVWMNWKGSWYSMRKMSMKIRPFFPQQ
With `Cc1ccc(-c2nn(-c3ccccc3)cc2/C=C/C(=O)Nc2cccc(S(N)(=O)=O)c2)cc1`, the inhibition was 4.74% (inactive). For `Cc1cc2nc3c(=O)[nH]c(=O)nc-3n(C[C@H](O)[C@H](O)[C@H](O)CO)c2cc1C` the value was 12.4% (inactive). With `CONc1nc2nonc2nc1NOC`, the inhibition was -1.66% (inactive).

Turning to `Cc1ccc(-c2nc(C)sc2CC(=O)O)cc1`, the inhibition was 1.06% (inactive). Then `Cc1nnsc1S(=O)(=O)Cc1ccccc1Cl`, with -10.5% (inactive); and `O=C(Nc1cccc(-c2nc3ccccc3[nH]2)c1)c1ccc(C(=O)Nc2cccc(-c3nc4ccccc4[nH]3)c2)cc1`, with 29.2% (active).

As for `O=C(NCCNc1ccccc1[N+](=O)[O-])c1ccccc1F`, the inhibition is -1.55% (inactive). For `COc1ccc(Nc2nc(-c3ccccc3)cs2)cc1` the value was -0.61% (inactive); for `CCc1cc(-c2nnc(SCC(=O)NC3CC3)n2C)cs1`, 2.54% (inactive); for `Cc1ccc(NC(=O)CN2CCc3ccccc3C2)cc1`, -6.7% (inactive). For `COc1ccc(Nc2nc(-c3cccnc3)nc3ccccc23)cn1` the value was -6.63% (inactive). For `O=c1cc(Cn2nnc(-c3ccc(Cl)cc3)n2)nc2sccn12` the value was -6.19% (inactive); for `COc1ccc(N2C(=O)NC(NS(=O)(=O)c3ccc(Cl)cc3)(C(F)(F)F)C2=O)cc1` (stereo unspecified), 1.83% (inactive); for `Cc1cc(C)c2nc(NC(=O)C3CCCO3)sc2c1` (stereo unspecified), 4.35% (inactive). Turning to `CN1c2ccc(C=O)c3c(C=O)ccc(c23)N(C)C1(C)C`, the inhibition is -6.98% (inactive). Then `Cc1nn(C)cc1N1C(=O)c2cccc3c(N)ccc(c23)C1=O`, with 1.67% (inactive); and `CCOCC(=O)NCc1ccc2c(c1)cc(C)n2C`, with 0.62% (inactive); and `COc1cc(NC(=O)c2ccc(CNc3c(N4CCCC4)c(=O)c3=O)cc2)cc(OC)c1OC`, with -4.66% (inactive). Then `Cc1cc2cc(CNC(=O)c3ccc(S(=O)(=O)N4CCOCC4)cc3)ccc2[nH]1`, with -6.87% (inactive); and `CCOC(=O)N1CCN(Cc2nc(N)nc(Nc3ccc(C)cc3)n2)CC1`, with -3.1% (inactive). Then `Oc1ccc(N=Cc2sc3ccccc3c2Cl)cc1`, with -11.2% (inactive); and `CCc1ccccc1NC(=S)Nc1cc(OC)c(NC(=O)C(C)C)cc1OC`, with -4.51% (inactive).

In the case of `CCC1C(=O)NCCN1C(=O)c1ccc2nc(Cc3ccc(OC)cc3)oc2c1` (stereo unspecified), the inhibition is -13.1% (inactive). Then `O=C(CCl)NNc1cccc(Cl)n1`, with 4.87% (inactive); and `Cc1cc2ccccc2n1CCNC(=O)COc1ccc2ccccc2c1`, with 12.1% (inactive).

Regarding `O=c1[nH]n(-c2ccc([N+](=O)[O-])cc2)c(=O)c2ccccc12`, the inhibition is 12.3% (inactive).
